According to PubChem BioAssay (NCI):
The panel holds about 79,000 compounds, 15% with a hit somewhere; the sample as a whole holds those more often. Activity calls are given as the source filed them. Cut-off read from the data, not from the text of the source: active = growth inhibition above about 70%; inactive = the rest.

Assays:
[1] = NCI Yeast Anticancer Drug Screen. Data for the rad52 strain (AID 147);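 note: 0% = growth of vehicle-treated control cultures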; settings: S. cerevisiae rad52 mutant growth inhibition, stronger effect = higher value
Outline: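 Here a repair-compromised yeast strain receives each compound; its growth is then quantified and normalised to vehicle-only controls.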

[2] = NCI Yeast Anticancer Drug Screen. Data for the wt1 strain (AID 149);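 note: 0% = growth of vehicle-treated wt1 cultures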; settings: S. cerevisiae wt1 strain (SPY 50644) growth inhibition, stronger effect = higher value
Outline: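 Using yeast strain wt1, compound-induced growth inhibition was determined against vehicle-treated cultures.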

[3] = NCI Yeast Anticancer Drug Screen. Data for the rad50EPP+ strain (AID 151);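 note: 0% = growth of vehicle-treated control cultures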; settings: S. cerevisiae rad50 mutant strain, stronger effect = higher value
Outline: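 Read-out is yeast growth inhibition relative to vehicle; cells used were the rad50EPP+ strain.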

[4] = NCI Yeast Anticancer Drug Screen. Data for the mgt1 strain (AID 153); settings: S. cerevisiae mgt1 mutant growth inhibition, stronger effect = higher value
Outline: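 Measured: inhibition of mgt1 yeast growth by compound, normalized to vehicle-treated cultures.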

[5] = NCI Yeast Anticancer Drug Screen. Data for the rad50 strain (AID 155);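 note: 0% = growth of vehicle-only cultures of the same strain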; settings: S. cerevisiae rad50 strain growth inhibition, stronger effect = higher value
Outline: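 Relative growth inhibition (compound vs vehicle) was measured in yeast with a defined repair-gene alteration.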

[6] = NCI Yeast Anticancer Drug Screen. Data for the mec2-1 strain (AID 157); settings: S. cerevisiae mec2-1 strain, stronger effect = higher value
Outline: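 Using mec2-1 yeast: add compound, measure growth, express inhibition versus vehicle-treated cultures.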

[7] = NCI Yeast Anticancer Drug Screen. Data for the rad14 strain (AID 159);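 note: 0% = growth of vehicle-treated control cultures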; settings: S. cerevisiae rad14 strain growth inhibition, stronger effect = higher value
Outline: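 Screen for anticancer potential: a yeast strain altered in DNA damage repair is grown with compound, and reduced growth is quantified against vehicle controls.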

[8] = NCI Yeast Anticancer Drug Screen. Data for the sgs1 mgt1 strain (AID 161);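 note: 0% = growth of cultures given vehicle only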; settings: S. cerevisiae sgs1 mgt1 strain, stronger effect = higher value
Outline: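 Growth of a repair-deficient yeast mutant was monitored after compound treatment and expressed as inhibition relative to vehicle-treated cultures.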

[9] = NCI Yeast Anticancer Drug Screen. Data for the CLN2oe strain (AID 163);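 note: 0% = growth of vehicle-only control cultures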; settings: S. cerevisiae CLN2oe strain, stronger effect = higher value
Outline: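 Whole-cell yeast growth assay. A strain engineered for altered cell-cycle control received compound, and inhibition relative to vehicle-treated cultures was recorded.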

[10] = NCI Yeast Anticancer Drug Screen. Data for the cln2 rad14 strain (AID 165);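 note: 0% = growth equal to vehicle treated cultures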; settings: S. cerevisiae cln2 rad14 strain, stronger effect = higher value
Outline: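 Yeast strain cln2 rad14, bearing defects in cell cycle control and DNA repair, serves as the test system; values reflect growth inhibition compared with vehicle.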

[11] = NCI Yeast Anticancer Drug Screen. Data for the bub3 strain (AID 167); settings: S. cerevisiae bub3 mutant strain, stronger effect = higher value
Outline: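 Screening used yeast with an engineered genetic alteration affecting cell cycle control. Compound-exposed cultures were compared with vehicle cultures, and reduced growth was taken as inhibition.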

[12] = NCI Yeast Anticancer Drug Screen. Data for the wt2 strain (AID 169);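 note: 0% = growth of vehicle-treated yeast cultures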; settings: S. cerevisiae wt2 strain growth inhibition, stronger effect = higher value
Outline: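 Treated yeast vs. vehicle-treated yeast: growth inhibition determined.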

[13] = NCI Yeast Anticancer Drug Screen. Data for the mlh1 strain (AID 171);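 note: 0% = growth of vehicle-treated control cultures of the same strain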; settings: S. cerevisiae mlh1 strain growth inhibition, stronger effect = higher value
Outline: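 A yeast strain with a defined genetic lesion serves as the test organism. Cultures receive compound or vehicle, and growth is measured.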

[14] = NCI Yeast Anticancer Drug Screen. Data for the sgs1 strain (AID 173);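 note: 0% = growth of vehicle-only control cultures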; settings: S. cerevisiae sgs1 mutant, stronger effect = higher value
Outline: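 A genetically defined yeast mutant is incubated with the test compound, and its growth is compared to that of the same strain given vehicle.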

[15] = NCI Yeast Anticancer Drug Screen. Data for the mlh1 rad18 strain (AID 175); settings: S. cerevisiae mlh1 rad18 strain growth inhibition, stronger effect = higher value
Outline: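 Steps: expose repair-defective yeast to compound; measure growth; express inhibition against vehicle-treated controls.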

[16] = NCI Yeast Anticancer Drug Screen. Data for the rad18 strain (AID 177); settings: S. cerevisiae rad18 mutant growth inhibition, stronger effect = higher value
Outline: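 Measured value is growth inhibition of a yeast strain bearing a DNA repair alteration, referenced to vehicle-treated cells.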

[17] = at 5.0 µM (retest, dose inferred, filed as 0.5)
[18] = at 50.0 µM (retest, dose inferred, filed as 5.0)

Measured: growth inhibition

CN1CCN(C(=O)c2cccc3cccc(C(=O)O)c23)CC1
active: [1]; at 100.0 µM 97% | [3]; at 100.0 µM 72% | [4]; at 100.0 µM 99% | [5]; [18] 84% | [5]; at 50.0 µM 85% | [5]; at 100.0 µM 99% | [6]; at 50.0 µM 97.7% | [6]; at 100.0 µM 99% | [7]; at 100.0 µM 98% | [8]; [18] 88% | [8]; at 50.0 µM 77.6% | [9]; at 100.0 µM 97% | [11]; [18] 89% | [11]; at 100.0 µM 97% | [12]; at 100.0 µM 98% | [13]; at 100.0 µM 100% | [14]; at 100.0 µM 100% | [15]; [18] 99% | [16]; at 100.0 µM 99%
inactive: [1]; at 1.2 µM 11% | [1]; at 3.7 µM 10% | [1]; at 11.0 µM 7% | [1]; at 33.0 µM 38% | [2]; at 1.2 µM 6% | [2]; at 3.7 µM 9% | [2]; at 11.0 µM 11% | [2]; at 33.0 µM 12% | [2]; at 100.0 µM 33% | [3]; at 1.2 µM 15% | [3]; at 3.7 µM 12% | [3]; at 11.0 µM 10% | [3]; at 33.0 µM 36% | [4]; at 1.2 µM 4% | [4]; at 3.7 µM 12% | [4]; at 11.0 µM 11% | [4]; at 33.0 µM 23% | [5]; at 1.2 µM 9% | [5]; at 3.7 µM 9% | [5]; [17] -12% | [5]; at 11.0 µM 8% | [5]; at 33.0 µM 61% | [6]; at 1.2 µM 10% | [6]; at 3.7 µM 12% | [6]; [17] -19% | [6]; at 11.0 µM 13% | [6]; at 33.0 µM 23% | [6]; [18] 1% | [7]; at 1.2 µM 12% | [7]; at 3.7 µM 11% | [7]; at 11.0 µM 14% | [7]; at 33.0 µM 32% | [8]; [17] -14% | [9]; at 1.2 µM 13% | [9]; at 3.7 µM 15% | [9]; at 11.0 µM 14% | [9]; at 33.0 µM 32% | [10]; [17] -10% | [10]; [18] 6% | [10]; at 50.0 µM 38.6% | [11]; at 1.2 µM 12% | [11]; at 3.7 µM 15% | [11]; [17] 25% | [11]; at 11.0 µM 16% | [11]; at 33.0 µM 33% | [11]; at 50.0 µM 51.8% | [12]; at 1.2 µM -6% | [12]; at 3.7 µM -4% | [12]; at 11.0 µM -7% | [12]; at 33.0 µM -8% | [13]; at 1.2 µM 8% | [13]; at 3.7 µM 9% | [13]; at 11.0 µM 10% | [13]; at 33.0 µM 29% | [14]; at 1.2 µM -14% | [14]; at 3.7 µM -21% | [14]; at 11.0 µM -13% | [14]; at 33.0 µM 16% | [15]; [17] -30% | [15]; at 50.0 µM 9.9% | [16]; at 1.2 µM 11% | [16]; at 3.7 µM 11% | [16]; at 11.0 µM 13% | [16]; at 33.0 µM 33%

CCN(CC)CCNc1ccc2ncn3c4ccc(O)cc4c(=O)c1c23
inactive: [1]; at 1.2 µM 9% | [1]; at 3.7 µM 28% | [1]; at 11.0 µM 56% | [2]; at 1.2 µM 0% | [2]; at 3.7 µM -2% | [2]; at 11.0 µM -4% | [2]; at 33.0 µM -2% | [2]; at 100.0 µM 1% | [3]; at 1.2 µM -1% | [3]; at 3.7 µM 6% | [3]; at 11.0 µM 13% | [3]; at 33.0 µM 26% | [3]; at 100.0 µM 39% | [4]; at 1.2 µM -3% | [4]; at 3.7 µM -6% | [4]; at 11.0 µM -1% | [4]; at 33.0 µM 1% | [4]; at 100.0 µM 1% | [5]; at 1.2 µM 13% | [5]; at 3.7 µM 32% | [5]; [17] 65% | [5]; at 11.0 µM 65% | [5]; [18] 65% | [5]; at 50.0 µM -6.6% | [6]; at 1.2 µM -3% | [6]; at 3.7 µM -3% | [6]; [17] 18% | [6]; at 11.0 µM -2% | [6]; at 33.0 µM 4% | [6]; [18] 18% | [6]; at 50.0 µM 3.05% | [6]; at 100.0 µM 22% | [7]; at 1.2 µM 2% | [7]; at 3.7 µM -1% | [7]; at 11.0 µM 3% | [7]; at 33.0 µM 3% | [7]; at 100.0 µM 6% | [8]; [17] 13% | [8]; [18] 13% | [8]; at 50.0 µM -33.6% | [9]; at 1.2 µM -4% | [9]; at 3.7 µM 1% | [9]; at 11.0 µM 0% | [9]; at 33.0 µM 2% | [9]; at 100.0 µM -1% | [10]; [17] 18% | [10]; [18] 18% | [10]; at 50.0 µM 19.9% | [11]; at 1.2 µM -7% | [11]; at 3.7 µM -9% | [11]; [17] 30% | [11]; at 11.0 µM 3% | [11]; at 33.0 µM 4% | [11]; [18] 30% | [11]; at 50.0 µM 8.45% | [11]; at 100.0 µM -11% | [12]; at 1.2 µM -1% | [12]; at 3.7 µM 1% | [12]; at 11.0 µM -3% | [12]; at 33.0 µM 1% | [12]; at 100.0 µM -2% | [13]; at 1.2 µM -5% | [13]; at 3.7 µM -4% | [13]; at 11.0 µM -2% | [13]; at 33.0 µM -5% | [13]; at 100.0 µM 10% | [14]; at 1.2 µM -4% | [14]; at 3.7 µM -6% | [14]; at 11.0 µM -6% | [14]; at 33.0 µM -4% | [14]; at 100.0 µM -1% | [15]; [17] 25% | [15]; [18] 25% | [15]; at 50.0 µM 64.7% | [16]; at 1.2 µM 0% | [16]; at 3.7 µM -4% | [16]; at 11.0 µM -11% | [16]; at 33.0 µM -8% | [16]; at 100.0 µM -14%
active: [1]; at 33.0 µM 75% | [1]; at 100.0 µM 85% | [5]; at 33.0 µM 81% | [5]; at 100.0 µM 87%
